Test results: PubChem BioAssay (NCATS)
Inconclusive results are not listed. Active and inactive are the calls of the source. Calls follow the shape of the dose curve; as a rule, active = well fitted curve in the direction sought with a large enough effect; inconclusive = small, poorly fitted or top-dose-only effect, or another doubt; inactive = no such curve, though single readings can be large; an effect the other way counts as inactive or inconclusive. Where a SMILES comes first, the peptide text is derived from it. Bridges are numbered along the chain shown (N, C = ends). [ ]: non-standard residue; d: D form. NMeY = CN[CH](Cc1ccc(O)cc1)C(=O)O

How the values were obtained:
[1] = target: Glutathione peroxidase 1 (Homo sapiens) (UniProt P07203); test: Primary qHTS Assay for Inhibitors of Recombinant Selenoprotein Glutathione Peroxidase 1 (GPX1) (AID 1845191); also: nearly all actives have a fitted effect of over 65% in size
Sequence of Glutathione peroxidase 1 (Homo sapiens) (P07203 whole entry, looked up): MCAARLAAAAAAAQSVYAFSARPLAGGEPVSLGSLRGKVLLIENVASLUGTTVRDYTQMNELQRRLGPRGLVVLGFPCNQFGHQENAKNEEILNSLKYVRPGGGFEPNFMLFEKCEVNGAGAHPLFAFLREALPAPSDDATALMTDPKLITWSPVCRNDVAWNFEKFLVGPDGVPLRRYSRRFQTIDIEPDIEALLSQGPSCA
Procedure, shortened: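 NADPH consumption tracked by fluorescence at 340/450 nm between t=0 and t=15 min, room temperature. Final mix: 10 nM GPX1, 100 nM glutathione reductase, 1 mM GSH, 0.5 mM NADPH, 0.5 mM cumene hydroperoxide, 0.01% BSA; 30 min compound–enzyme preincubation.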

[2] = target: Phospholipid hydroperoxide glutathione peroxidase GPX4 (Homo sapiens) (UniProt P36969); test: Primary qHTS Assay for Inhibitors of Recombinant Selenoprotein Glutathione Peroxidase 4 (GPX4) (AID 1845192); also: nearly all actives have a fitted effect of over 65% in size
Sequence of Phospholipid hydroperoxide glutathione peroxidase GPX4 (Homo sapiens) (P36969 whole entry, looked up): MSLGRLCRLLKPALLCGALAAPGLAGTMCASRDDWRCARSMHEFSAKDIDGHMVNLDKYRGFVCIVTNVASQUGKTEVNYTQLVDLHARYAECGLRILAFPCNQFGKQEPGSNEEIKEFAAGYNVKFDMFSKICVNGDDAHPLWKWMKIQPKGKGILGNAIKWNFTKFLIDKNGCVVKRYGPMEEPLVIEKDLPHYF
Procedure, shortened: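 NADPH consumption followed by fluorescence at 340/450 nm, t=0 and after 15 min at room temperature. Reaction started with cumene hydroperoxide (0.5 mM final) after 30 min compound–GPX4 preincubation; final 200 nM GPX4, 100 nM GR, 1 mM GSH, 0.5 mM NADPH.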

[3] = target: Luciferin 4-monooxygenase (Photinus pyralis) (UniProt P08659); test: Primary firefly luciferase (FLuc) qHTS assay for identification of artifact compounds. (AID 1845220); also: nearly all actives have a fitted effect of over 60% in size
Procedure, shortened: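 Compounds sat 15 min at room temperature with 10 uM luciferin and 10 uM ATP (pH 7.6 Tris acetate). Firefly luciferase (10 nM final) was then added, and luminescence was read 5 min later. Data normalized to no-enzyme and DMSO controls were Hill-fitted.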

[4] = Primary fluorescence-based thiol-reactive (MSTI) qHTS assay for identification of artifact compounds. (AID 1845221); also: nearly all actives have a fitted effect of over 65% in size; also: potency is read from the fitted curve at half-maximal effect
Procedure, shortened: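 Reactivity toward the thiol probe MSTI (4 uM) is scored by fluorescence at Ex/Em 525/598 nm after 1 h at room temperature. Acetyl-MSTI and MSTI define the activity scale.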

[5] = tested on: Nanoluciferase (engineered Oplophorus gracilirostris luciferase); test: Primary Nanoluciferase (NLuc) qHTS assay for identification of artifact compounds. (AID 1845222); also: series mostly up to about 54 µM
Procedure, shortened: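 Luminescence from secreted NLuc (filtered, 1:55-diluted S16 cell medium) read 5 min after Nano-Glo substrate; compounds preincubated 15 min, RT. Hill fits of inhibition normalized to DMSO and no-enzyme.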

[6] = Primary redox qHTS assay for identification of artifact compounds. (AID 1845223)
Procedure, shortened: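 Redox-cycling detection via DTT (250 uM final) oxidation coupled to Amplex Red (25 uM)/HRP (250 mU/mL) in HBSS. 15 min preincubation plus 30 min after DTT, room temperature. Ex/Em 525/598 nm; 4-parameter Hill fit against DMSO and 10 uM DA3003.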

Measured: Potency

CC1=CC(=O)CC(C)(C)C1/C=C/C(C)O[C@@H]1O[C@H](CO)[C@@H](O)[C@H](O)[C@H]1O[C@@H]1OC[C@](O)(CO)[C@H]1O (some centres not stated)
inactive: [1] | [2] | [3] | [4] | [5] | [6]

C/C=C/c1cc(OC)c2c(c1)[C@@H](C)[C@@H](c1ccc(O)c(OC)c1)O2
inactive: [1] | [2] | [3] | [4] | [5] | [6]

C[C@H]1CC(=O)Nc2cccc(-c3cnn(C(C)(C)C)c3)c2N1
inactive: [1] | [2] | [3] | [4] | [5] | [6]

CC1=C2C[C@H]3O[C@@]3(C)CCC3O[C@@]3(C)C[C@@]2(O)OC1=O (some centres not stated)
inactive: [1] | [2] | [3] | [4] | [5] | [6]

O=C1CSc2ccccc2N1Cc1cccc(C(F)(F)F)c1
inactive: [1] | [2] | [3] | [4] | [5] | [6]

CC1CC[C@]2(C(=O)O)CC[C@]3(C(=O)O)C(=CCC4[C@@]5(C)CC[C@H](O[C@@H]6O[C@H](CO)[C@@H](O)[C@H](O)[C@H]6O)C(C)(C)C5CC[C@]43C)C2C1C (some centres not stated)
inactive: [1] | [2] | [3] | [4] | [5] | [6]

O=C1NC2CCc3nc4ccccc4c(=O)n3C2=Nc2ccccc21 (configuration not stated)
inactive: [1] | [2] | [3] | [4] | [5] | [6]

CC1CCC2(C(=O)O)CCC3(C)C(=CCC4C5(C)CCC(OC(=O)/C=C/c6ccccc6)C(C)(C)C5CCC43C)C2C1C (configuration not stated)
inactive: [1] | [2] | [3] | [4] | [5] | [6]

CN(c1ccccc1CNc1nc(Nc2ccc3c(c2)CC(=O)N3)ncc1C(F)(F)F)S(C)(=O)=O
active: [4] 10.6 µM
inactive: [1] | [2] | [3] | [5] | [6]

CC1(C(=O)O)CCCC2(C)C3=CCC4CC3(CCC12)CC4CO (configuration not stated)
inactive: [1] | [2] | [3] | [4] | [5] | [6]

COc1ccc(C(=O)C2CCN(CC(=O)N(Cc3nc4c(c(=O)[nH]3)COCC4)CC3CC3)CC2)cc1
inactive: [1] | [2] | [3] | [4] | [5] | [6]

COC(=O)c1ccc(OC(CO)C(O)c2ccc(O)c(OC)c2)c(OC)c1 (configuration not stated)
inactive: [1] | [2] | [3] | [4] | [5] | [6]

C=C1CCCC2(C)CC3(OC)OC(=O)C(C)=C3CC12 (configuration not stated)
inactive: [1] | [2] | [3] | [4] | [5] | [6]

CCCC(=O)O[C@@H]1[C@@H]2[C@@H](OC(C)=O)[C@]3(C)C(=O)[C@H]4[C@@H](OC(C)=O)C(C)(C)C[C@H]4[C@]3(C)C(=O)[C@@]2(OC(C)=O)C[C@@H]1C
inactive: [1] | [2] | [3] | [4] | [5] | [6]

Cc1[nH]nc(C(F)(F)F)c1Cc1sc2c(c1C(=O)N1C[C@](C)(O)CO1)c(=O)n(C)c(=O)n2C(C)C
inactive: [1] | [2] | [3] | [4] | [5] | [6]

COc1cc2c(c(OC)c1CC=C(C)C)C[C@H](c1ccc(O)cc1O)CO2
inactive: [1] | [2] | [3] | [5] | [6]
active: [4] 13.1 µM

C=C(C(=O)O)[C@H]1C[C@]2(C)[C@@H](O)CC[C@]23O[C@H]1C[C@@H]3C
active: [4] 29.9 µM
inactive: [1] | [2] | [3] | [5] | [6]

C[C@@H]1CC[C@]2(C(=O)O)CC[C@]3(C)C(=CCC4[C@@]5(C)CC[C@H](O)C(C)(C)C5C(O)C[C@]43C)[C@@H]2[C@]1(C)O (some centres not stated)
active: [4] 13 µM
inactive: [1] | [2] | [3] | [5] | [6]

COC(=O)CC(O)C1OC(c2ccccc2)C(O)C1O (configuration not stated)
active: [4] 8.44 µM
inactive: [1] | [2] | [3] | [5] | [6]

CCC(C)C1NC(=O)C2CCCN2C(=O)C(NC(C)=O)C(C)OC(=O)C(Cc2ccc(OC)cc2)N(C)C(=O)C2CCCN2C(=O)C(C(C)C)NC1=O (configuration not stated) (Ac-TPIVP[NMeY](Me); ester 1-C; configuration not given here)
inactive: [1] | [2] | [3] | [4] | [5] | [6]

N#Cc1cnc2cnc(NCc3cccnc3)cc2c1Nc1ccc(F)c(Cl)c1
inactive: [1] | [2] | [3] | [4] | [5] | [6]

Cc1noc(=O)c2ccc(NC(=O)C(O)(CC(C)(C)c3cccc4c3OCC4)C(F)(F)F)cc12 (configuration not stated)
inactive: [1] | [2] | [3] | [4] | [5] | [6]
